Source: PubChem BioAssay (NCATS)
Values joined by “and” are separate entries in the source; they are usually repeats but may differ in a detail not shown here. Equal values may be shown once. Inconclusive results are not listed. Some compounds were tested as several samples or in several runs, with calls that do not always agree. Active and inactive are the calls of the source. Unless noted, the call rests on the fitted dose curve; in most records, active means well fitted curve in the direction sought with a large enough effect; inconclusive means small, poorly fitted or top-dose-only effect, or another doubt; inactive means no such curve, though single readings can be large; an effect the other way counts as inactive or inconclusive.

Tests used:
MKL-2 = experiment: qHTS assay to identify novel small-molecules to repurpose for Merkel cell carcinoma treatment (AID 1296009); settings: MCC and control cell lines, CellTiter-Glo viability, 72 h; series mostly up to 46 µM; further: nearly all actives have a fitted effect of over 60% in size; further: potency means the concentration at half of the fitted maximal effect
Method in brief: (§1)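 Luminescence from CellTiter-Glo, read 10 min after addition at room temperature, reported viability following a 72 hr, 37 degree celsius treatment with NPC or MIPE compounds in titration; values normalized to plate controls.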

UISO = experiment: as above; settings: MCC and control cell lines, CellTiter-Glo viability, 72 h; series mostly up to 46 µM
Method in brief: as §1

WaGa = experiment: as above; settings: MCC and control cell lines, CellTiter-Glo viability, 72 h; series mostly up to 46 µM
Method in brief: as §1

C33A = experiment: Primary qHTS to identify gynecologic anti-cancer compounds using libraries of approved drugs and bioactive compounds (AID 1345084); settings: Gynecologic cancer cell panel viability, ATPlite luminescence, 48 h; series mostly up to 57.5 µM; further: nearly all actives have a fitted effect of over 55% in size; further: potency means the concentration at half of the fitted maximal effect
Method in brief: (§2)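 Measured: luminescence after ATPlite addition (15 min, RT). Exposure: 48 h, 37 C, 5% CO2.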

CASKI = experiment: as above; settings: Gynecologic cancer cell panel viability, ATPlite luminescence, 48 h; series mostly up to 57.5 µM
Method in brief: as §2

Es-2 = experiment: as above; settings: Gynecologic cancer cell panel viability, ATPlite luminescence, 48 h; series mostly up to 57.5 µM
Method in brief: as §2

HeLa = experiment: as above; settings: Gynecologic cancer cell panel viability, ATPlite luminescence, 48 h; series mostly up to 57.5 µM
Method in brief: as §2

Hek293T = experiment: as above; settings: Gynecologic cancer cell panel viability, ATPlite luminescence, 48 h, control line for the selectivity index; series mostly up to 57.5 µM
Method in brief: as §2

JEG-3 = experiment: as above; settings: Gynecologic cancer cell panel viability, ATPlite luminescence, 48 h; series mostly up to 57.5 µM
Method in brief: as §2

OV90 = experiment: as above; settings: Gynecologic cancer cell panel viability, ATPlite luminescence, 48 h; series mostly up to 57.5 µM
Method in brief: as §2

PA-1 = experiment: as above; settings: Gynecologic cancer cell panel viability, ATPlite luminescence, 48 h; series mostly up to 57.5 µM
Method in brief: as §2

SKOV3 = experiment: as above; settings: Gynecologic cancer cell panel viability, ATPlite luminescence, 48 h; series mostly up to 57.5 µM
Method in brief: as §2

Tov-21-G = experiment: as above; settings: Gynecologic cancer cell panel viability, ATPlite luminescence, 48 h; series mostly up to 57.5 µM
Method in brief: as §2

Tov112D = experiment: as above; settings: Gynecologic cancer cell panel viability, ATPlite luminescence, 48 h; series mostly up to 57.5 µM
Method in brief: as §2

[1] = Drug repurposing screens with cells derived from glioblastoma tumor samples (AID 1345199); settings: GBM patient neurospheres viability, ATP luminescence, 48 h; further: nearly all actives have a fitted effect of over 40% in size; further: potency means the concentration at half of the fitted maximal effect; on activity, negative = cell killing: on the % scale 0 is the no-effect control and ±100 the full control effect
Method in brief: (§3)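 Primary testing used CD133+ neurospheres from four GBM patients, seven concentrations, 48 h exposure and ATP-based viability; confirmation added three slower-growing patient lines.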

astro = experiment: as above; settings: viability, ATP luminescence, 48 h; series mostly up to 45.9 µM
Method in brief: as §3

[2] = target: Nuclear receptor subfamily 1 group I member 2 (Rattus norvegicus) (UniProt Q9R1A7); experiment: qHTS assay for small molecule activators of the rat pregnane X receptor (rPXR) signaling pathway (AID 651751; call rule not given here; further: 0% is about no effect); settings: rPXR reporter cells, luciferase (One-Glo), 24 h
CAOV3 = experiment: Primary qHTS to identify gynecologic anti-cancer compounds using libraries of approved drugs and bioactive compounds (AID 1345084); settings: Gynecologic cancer cell panel viability, ATPlite luminescence, 48 h; series mostly up to 57.5 µM; further: nearly all actives have a fitted effect of over 55% in size; further: potency means the concentration at half of the fitted maximal effect
Method in brief: as §2

[3] = qHTS assay to identify inhibitors of the type 1 interferon - major histocompatibility complex class I in skeletal muscle: Counter screen cell viability and HiBit confirmation (AID 1347412); settings: iHSKM muscle cells + IFN-b, HiBiT or CellTiter-Glo, 24 h; for activity change, negative = inhibition: at 45.9 µM (top of the series); further: potency means the concentration at half of the fitted maximal effect; on activity change, negative = inhibition: on the % scale 0 is the no-effect control and ±100 the full control effect; on all read-outs here: nearly all actives have a fitted effect of over 60% in size
Method in brief: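 CRISPR HLA-B*08:01-HiBit immortalized human myoblasts (C25cl48) stimulated with 4 ng/ml IFN-beta and compounds (12-point 1:3, top 46 uM final) for 24 h at 37 C. Duplicate plates read by HiBit lytic luminescence or CellTiter Glo ATP.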

[4] = at 45.9 µM (top of the series), tumour line B
[5] = at 45.9 µM (top of the series), tumour line D
[6] = at 46 µM (top of the series), tumour line A
[7] = at 46.1 µM (top of the series), tumour line C

Chain of Nuclear receptor subfamily 1 group I member 2 (Rattus norvegicus) (Q9R1A7 whole entry, looked up): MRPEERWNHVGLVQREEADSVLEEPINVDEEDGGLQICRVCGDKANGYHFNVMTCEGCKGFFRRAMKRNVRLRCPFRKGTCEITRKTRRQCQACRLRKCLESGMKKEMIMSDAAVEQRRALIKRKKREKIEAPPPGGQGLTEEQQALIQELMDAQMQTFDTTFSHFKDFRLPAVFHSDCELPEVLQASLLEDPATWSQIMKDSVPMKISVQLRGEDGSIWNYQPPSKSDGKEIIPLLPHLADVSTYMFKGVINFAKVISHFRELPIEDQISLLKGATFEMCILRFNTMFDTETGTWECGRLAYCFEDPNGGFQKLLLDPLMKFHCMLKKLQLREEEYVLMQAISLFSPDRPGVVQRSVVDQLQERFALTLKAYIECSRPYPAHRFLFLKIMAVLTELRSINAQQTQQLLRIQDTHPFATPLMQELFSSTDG

COc1ccc(Cl)cc1C(=O)NCCc1ccc(S(=O)(=O)NC(=O)NC2CCCCC2)cc1
inactive: Potency (MKL-2) | Potency (UISO) | Potency (WaGa) | Potency (C33A) | Potency (CASKI) | Potency (Es-2) | Potency (HeLa) | Potency (Hek293T) | Potency (JEG-3) | Potency (OV90) | Potency (PA-1) | Potency (SKOV3) | Potency (Tov-21-G) | Potency (Tov112D) | activity, negative = cell killing [1, 4] 5.08% | activity, negative = cell killing [1, 5] -17.4% | activity, negative = cell killing [1, 6] -29% | activity, negative = cell killing [1, 7] -8.3% | Potency (astro) | max response [2] 1.29%

CCCOC(=O)c1ccccc1
inactive: Potency (MKL-2) | Potency (UISO) | Potency (WaGa) | Potency (C33A) | Potency (CASKI) | Potency (Es-2) | Potency (HeLa) | Potency (Hek293T) | Potency (JEG-3) | Potency (OV90) | Potency (PA-1) | Potency (SKOV3) | Potency (Tov-21-G) | Potency (Tov112D) | activity, negative = cell killing [1, 4] -11.5% | activity, negative = cell killing [1, 5] 1.56% | activity, negative = cell killing [1, 6] -26.7% | activity, negative = cell killing [1, 7] -15.4% | Potency (astro)

CCN(CC)CCNC(=O)c1c(C)[nH]c(/C=C2\C(=O)Nc3ccc(F)cc32)c1C
active: Potency (MKL-2) 2.99 µM | Potency (UISO) 11.9 µM | Potency (WaGa) 11.9 µM | Potency (CAOV3) 25.1 µM | Potency (OV90) 10 µM | Potency (PA-1) 10 µM | Potency (SKOV3) 8.91 µM | Potency ([1]; tumour line A) 11.2 µM | Potency ([1]; tumour line D) 28.2 µM | Potency (astro) 12.6 µM | Potency ([3]; HiBiT) 3.94 µM | Potency ([3]; Viability) 7.01 µM
inactive: Potency (C33A) | Potency (Hek293T) | Potency (JEG-3) | Potency (Tov112D) | activity, negative = cell killing [1, 7] 3.12%

Nc1ccc(S(=O)(=O)Nc2ccccc2)cc1
inactive: Potency (MKL-2) | Potency (UISO) | Potency (WaGa) | Potency (C33A) | Potency (CASKI) | Potency (Es-2) | Potency (HeLa) | Potency (Hek293T) | Potency (JEG-3) | Potency (OV90) | Potency (PA-1) | Potency (SKOV3) | Potency (Tov-21-G) | Potency (Tov112D) | activity, negative = cell killing [1, 4] 11.7% | activity, negative = cell killing [1, 5] -2.38% | activity, negative = cell killing [1, 7] -16.6% | Potency (astro)

CC(=O)Oc1c(C)c(C)c2c(c1C)CC[C@@](C)(CCC[C@H](C)CCC[C@H](C)CCCC(C)C)O2
inactive: Potency (C33A) | Potency (CAOV3) | Potency (CASKI) | Potency (Es-2) | Potency (HeLa) | Potency (Hek293T) | Potency (JEG-3) | Potency (OV90) | Potency (PA-1) | Potency (SKOV3) | Potency (Tov-21-G) | Potency (Tov112D) | activity, negative = cell killing [1, 4] -3.11% and -14.8% and -20.3% | activity, negative = cell killing [1, 5] -2.72% and -19.7% and -14.1% | activity, negative = cell killing [1, 6] -21.7% and -44.1% | activity, negative = cell killing [1, 7] -8.98% and 2.94% and -0.939% | Potency (astro)

NC1[C@H]2CN(c3nc4c(cc3F)c(=O)c(C(=O)O)cn4-c3ccc(F)cc3F)C[C@@H]12 (stereo partly drawn)
inactive: Potency (CASKI) | Potency (JEG-3) | Potency (OV90) | Potency (Tov112D) | activity, negative = cell killing [1, 4] -29.1%
active: Potency (UISO) 26.6 µM | Potency (WaGa) 21.1 µM

CSc1ccc2c(c1)N(CCC1CCCCN1C)c1ccccc1S2 (stereo not drawn)
inactive: Potency (Es-2) | Potency (HeLa) | Potency (Hek293T) | activity, negative = cell killing [1, 7] -0.209%
active: Potency (MKL-2) 3.35 µM | Potency (UISO) 26.6 µM | Potency (WaGa) 23.7 µM | Potency (Tov112D) 28.2 µM | Potency ([1]; tumour line A) 2.82 µM | Potency ([1]; tumour line B) 20 µM | Potency ([1]; tumour line D) 5.01 µM | Potency (astro) 20 µM

COC(=O)C1=C(C)NC(C)=C(C(=O)OC)C1c1ccccc1[N+](=O)[O-]
inactive: Potency (C33A) | Potency (CASKI) | Potency (Es-2) | Potency (Hek293T) | Potency (JEG-3) | Potency (OV90) | Potency (PA-1) | Potency (SKOV3) | Potency (Tov-21-G) | Potency (Tov112D)
active: Potency (MKL-2) 23.7 µM

Cc1c(O)cccc1C(=O)N[C@@H](CSc1ccccc1)[C@H](O)CN1C[C@H]2CCCC[C@H]2C[C@H]1C(=O)NC(C)(C)C
inactive: Potency (CAOV3) | Potency (CASKI) | Potency (Es-2) | Potency (HeLa) | Potency (Hek293T) | Potency (JEG-3) | Potency (OV90) | Potency (PA-1) | Potency (Tov-21-G) | Potency (Tov112D) | activity, negative = cell killing [1, 7] 0.268%
active: Potency ([1]; tumour line A) 6.31 µM | Potency ([1]; tumour line B) 11.2 µM | Potency ([1]; tumour line D) 20 µM | Potency (astro) 35.5 µM

O=C(CCCN1CCN(c2ccccn2)CC1)c1ccc(F)cc1
inactive: Potency (MKL-2) | Potency (WaGa) | Potency (C33A) | Potency (CAOV3) | Potency (CASKI) | Potency (Es-2) | Potency (HeLa) | Potency (Hek293T) | Potency (JEG-3) | Potency (OV90) | Potency (PA-1) | Potency (SKOV3) | Potency (Tov-21-G) | Potency (Tov112D) | activity, negative = cell killing [1, 4] -17% | Potency (astro)
active: Potency ([1]; tumour line A) 8.91 µM

CC(=O)O[C@@]12CO[C@@H]1C[C@H](O)[C@@]1(C)C(=O)[C@H](O)C3=C(C)[C@@H](OC(=O)[C@H](O)[C@@H](NC(=O)OC(C)(C)C)c4ccccc4)C[C@@](O)([C@@H](OC(=O)c4ccccc4)[C@H]21)C3(C)C
active: Potency ([1]; tumour line A) 10 µM
inactive: Potency (MKL-2) | Potency (C33A) | Potency (CAOV3) | Potency (CASKI) | Potency (Hek293T) | Potency (JEG-3) | Potency (OV90) | Potency (Tov112D) | activity, negative = cell killing [1, 4] -12.5% and -11.2% | activity, negative = cell killing [1, 5] -11.2% and -24.9% | activity change, negative = inhibition ([3]; HiBiT) -20.7% | activity change, negative = inhibition ([3]; Viability) -25.4%

COCCOC(=O)C1=C(C)NC(C)=C(C(=O)OC/C=C/c2ccccc2)C1c1cccc([N+](=O)[O-])c1 (stereo not drawn)
inactive: Potency (Es-2) | Potency (HeLa) | Potency (JEG-3) | Potency (OV90) | Potency (Tov-21-G) | Potency (Tov112D) | activity, negative = cell killing [1, 4] 2.48%
active: Potency ([1]; tumour line A) 3.55 µM | Potency ([1]; tumour line C) 18.4 µM | Potency ([1]; tumour line D) 12.6 µM

CNCCC(Oc1ccc(C(F)(F)F)cc1)c1ccccc1 (stereo not drawn)
active: Potency (WaGa) 21.1 µM | Potency ([1]; tumour line A) 3.55 µM | Potency ([1]; tumour line B) 20 µM
inactive: Potency (JEG-3) | Potency (Tov112D) | activity, negative = cell killing [1, 7] -4.69%

CCCCN(CCCC)CC(O)c1cc(Cl)cc2c1-c1ccc(Cl)cc1/C2=C/c1ccc(Cl)cc1 (stereo not drawn)
inactive: Potency (WaGa) | Potency (C33A) | Potency (CAOV3) | Potency (CASKI) | Potency (Es-2) | Potency (HeLa) | Potency (Hek293T) | Potency (JEG-3) | Potency (PA-1) | Potency (Tov-21-G) | Potency (Tov112D) | Potency (astro)

CC[N+](CC)(CC)CCOc1ccc(/C=C/c2ccccc2)cc1
active: Potency (MKL-2) 1.68 µM | Potency (UISO) 1.19 µM | Potency (WaGa) 1.88 µM | Potency (C33A) 14.1 µM | Potency (JEG-3) 31.6 µM | Potency (OV90) 17.8 µM | Potency (PA-1) 2.51 µM | Potency (SKOV3) 10 µM | Potency (Tov-21-G) 25.1 µM
